Measurements: the supplement of paper PMC10105736
Unmarked numbers belong to inactive results.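 How the source made its calls: active = MAPPIT score above the 99th percentile of random reference set scores in the same batch; inactive = at or below it.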

What was measured:
Assay in all cases: MAPPIT interaction score (arbitrary units); higher = stronger binary interaction signal, active = hit call of the paper
[1] = molecular target: Rpn6; conditions: pair source set: Lit-BM-16
[2] = molecular target: Sfp84E; conditions: pair source set: RRS
[3] = molecular target: alc; conditions: MAPPIT configuration: N-N; pair source set: Lit-BS-16
[4] = molecular target: robl62A; conditions: MAPPIT configuration: N-N; pair source set: RRS
[5] = substrate: SNCF; conditions: MAPPIT configuration: N-N; pair source set: DPIM
[6] = molecular target: SelR; conditions: MAPPIT configuration: N-N; pair source set: Curagen_high_conf
[7] = molecular target: Rtnl1; conditions: MAPPIT configuration: N-N; pair source set: screen_2
[8] = molecular target: ScpX; conditions: MAPPIT configuration: N-N; pair source set: Curagen_high_conf
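Further: HEK293T cells with Epo stimulation, STAT-responsive firefly luciferase reporter, fold induction versus unstimulated cells divided by the larger fold induction of two negative controls lacking either bait or prey.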

B1: alien (protein)
chain: MSDNDDDFMCDDDEDYGLEYSEDSNSEPDVDLENQYYNSKALKEEEPKAALASFQKVLDLENGEKGEWGFKALKQMIKINFRLCNYDEMMVRYKQLLTYIKSAVTRNHSEKSINSILDYISTSKNMALLQNFYETTLDALRDAKNDRLWFKTNTKLGKLYFDRSDFTKLQKILKQLHQSCQTDDGEDDLKKGTQLLEIYALEIQMYTVQKNNKKLKALYEQSLHIKSAIPHPLIMGVIRECGGKMHLREGEFEKAHTDFFEAFKNYDESGSPRRTTCLKYLVLANMLMKSGINPFDSQEAKPYKNDPEILAMTNLVNSYQNNDINEFETILRQHRSNIMADQFIREHIEDLLRNIRTQVLIKLIRPYKNIAIPFIANALNIEPAEVESLLVSCILDDTIKGRIDQVNQVLQLDKINSSASRYNALEKWSNQIQSLQFAVVQKMA
MAPPIT interaction score ([1]; MAPPIT configuration: N-C): 4.99 (active)
MAPPIT interaction score ([1]; MAPPIT configuration: N-N): 0.207

B2: Adi1 (protein)
chain: MVQVWYMDTEETDQRLEHHRNPPAYLELDDLYQKTGVEYFKINADEYQSDNTLTELRAKRGYTYDDEITCSEKCLPDYANKLKAFFTEHLHTDEEIRLILEGSGYFDVRDNEDNWLRIKVVKGDLIIIPAGIYHRFTLDTNNFIRTRRYFVGEPVWAPHNRPADEMDCRKSYIKHQSENFVQFNKV
MAPPIT interaction score ([2]; MAPPIT configuration: N-C): 0.249
MAPPIT interaction score ([2]; MAPPIT configuration: N-N): 0.123
MAPPIT interaction score [3]: 0.0614
MAPPIT interaction score [4]: 2.17

B3: SmD2 (protein)
chain: MALVKPKSELTPEELARQEEEEFNTGPLSVLTQSVKNNTQVLINCRNNKKLLGRVKAFDRHCNMVLENVKEMWTELPRTGKGKKKVKPVNKDRFISKMFLRGDSVILVLRNPLATAAGK
MAPPIT interaction score [5]: 0.49

B4: CG11899 (protein)
chain: MVINFAAGPAKLPEEVLKEVQENLVNCNGSGISVMEMSHRSSNYAKIHDATISDLRELLNVPSNYKILLMQGGGTGQFAAVALNLIGKTGTADYVITGSWSAKAAKEAAQYGTVNAVLPKLAKYTTVPRQETWKLDPNASYVYYCDNETVEGVEFDFVPEVPAGVPLVADMSSNFLSRPFDVSKFGVIYAGAQKNIGPAGTTVIIVRDDLIGKHLKITPSILNFEQMDKNNSLLNTPPTFGIYVMGLVFKWIKRNGGVAGMAKLAAAKSKLIYDTINQSNGFYYCPVDVNVRSRMNVPFRIGSASGDDALEKEFLSKAEAEGMIQLKGHRSVGGIRASLYNAVTLAETQQLANLMLAFYKNNKN
MAPPIT interaction score [6]: 0.998

B5: rush (protein)
chain: MVDRLVNSEANTRRIASVENCFGSSGVPLAMQGRVLVGEGVLTKMCRKRPKSRQFFLFNDILVYGNIVIGKKKYNKQHIMPLEEVSLESIADNQTYRNGWYIRTTTKSFVVFAATSTEKQEWMAHINKCVEDLLRKSGKKPVENHAAVWVPDTDASVCMHCKKTQFTFIQRRHHCRNCGAVVCAGCSAKKFLLPQQSTKALRVCDACYERLKHVPSSLGSGEDSAAATGAASGNKLNTTAGDSSNDEDSDEETASPGGESHDEPRFYGDNSVLSAVEDSSTITSPSSATTGSLEAPQVTPSVQSSPAAVATTGSHC
MAPPIT interaction score [7]: -0.205

B6: CG32486 (protein)
chain: MSVESSSSAVQQPPSSSNLPLLGDNQAVATTSSASSASSSSTSSSSSSVGGGNVVGVPLDTQGSGEPPAKKQLLDGGGGGATSSSGSSLLSSAAAASGMHEKLAHRISNALCCAVCLDLPKTAMYQCQMGHLMCAACFTHLLADGRLRDQIATCPNCRVEISKSTASRNLAVEKAASELPSECQFCNKEFPYKSLERHEQHECQERPTKCKYHRIGCQWRGPYHETNEHERNCLHPQKSGYEVMAALEAHDDRIKEEKKMFNTLIDLLSYEKIIFNDLQMKPYRTDEYVHKLFYETARFSAFNQQWVVKARINNSQRDPHQSNERTITYQLILKTKTSTPMSIHFFALKGPFSDMKVSTQIYKHEFTETSTESEYYVLPLPDGVGGSGSSECNRMLANKGINFRLLMFLLNK
MAPPIT interaction score [8]: 4.53 (active)
